From PubChem
ELG1 genotox: inducers of genotoxicity in HEK293T ELG1-luciferase cells; HEK293T ELG1-luciferase reporter, luminescence, 16 h; Potency, µM (titrated, usually from 46 µM), for inactives: at the highest dose activity change, positive = activation, usual class: activators; 330,000 compounds, 1.3% hits; further: % of control where 0% means no effect; nearly all actives have a fitted effect of over 60% in size
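After overnight (16 hr) compound treatment at 37 °C, ELG1-luciferase HEK293T cells were lysed with ONE-Glo; luminescence quantified 30 min later at room temperature.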
FLuc modulator: firefly luciferase modulation, counter-screen for miR-21 project. P08659. AID 588342. 360,000 compounds, 6.9% hits. purified FLuc, Km substrates, luminescence inhibition. Potency, µM (highest dose often 57.5 µM), inactives show top-dose activity change, negative = inhibition, most hits filed as inhibitors;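 further: plate controls were vehicle for no effect and reference inhibitor for full effect; nearly all actives have a fitted effect of over 55% in size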
Target sequence (P08659 whole entry, looked up): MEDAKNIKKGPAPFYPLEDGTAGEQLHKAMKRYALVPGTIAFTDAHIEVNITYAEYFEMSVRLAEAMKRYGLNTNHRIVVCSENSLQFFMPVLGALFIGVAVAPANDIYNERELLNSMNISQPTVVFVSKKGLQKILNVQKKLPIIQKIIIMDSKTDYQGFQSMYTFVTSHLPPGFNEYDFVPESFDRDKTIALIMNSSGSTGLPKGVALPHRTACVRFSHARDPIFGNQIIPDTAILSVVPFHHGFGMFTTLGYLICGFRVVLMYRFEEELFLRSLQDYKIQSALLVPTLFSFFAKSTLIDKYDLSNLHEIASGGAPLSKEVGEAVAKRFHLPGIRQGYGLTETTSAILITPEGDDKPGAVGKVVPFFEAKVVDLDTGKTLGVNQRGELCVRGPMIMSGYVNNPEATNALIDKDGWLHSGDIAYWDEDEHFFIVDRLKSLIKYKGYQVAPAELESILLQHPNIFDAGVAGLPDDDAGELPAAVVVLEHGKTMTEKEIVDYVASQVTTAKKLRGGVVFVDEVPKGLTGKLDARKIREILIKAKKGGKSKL
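Biochemical qHTS of compounds, final roughly 60 µM downward over six points, against 10 nM purified firefly luciferase using Km concentrations of substrates (10 uM D-luciferin, 10 uM ATP) in Tris acetate pH 7.5 buffer; luminescence output.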
Rab9 promoter act: activators of Rab9 promoter; Potency, µM (titrated, usually from 9.22 µM), for the others: top-dose activation, negative = inhibition, usual class: activators; AID 485297; Huh7 Rab9 promoter-luciferase reporter, luminescence, 24 h; 320,000 compounds, 2.8% hits; further: % of control where 0% means no effect; nearly all actives have a fitted effect of over 60% in size
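Measured in stably transfected Huh7 cells bearing a Rab9 promoter–luciferase construct: 24 h compound treatment at 37 °C, followed by luminescence detection.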
NPC1 prom act: NPC1 promoter activation; Huh7 NPC1 promoter luciferase reporter, 24 h; 320,000 compounds, 2.4% hits; Potency, µM (top dose mostly 9.22 µM), without a hit: at the highest dose activation, hits mostly activators; AID 485313; further: % of control where 0% means no effect; nearly all actives have a fitted effect of over 60% in size
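Readout is luciferase luminescence, reflecting NPC1 promoter activation in stably transfected Huh7 cells after 24 h compound exposure at 37 °C in reduced-serum medium with 10% FBS.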
SMN2 splice up: increases expression of the SMN2 splice variant; HEK293 SMN2-luciferase splicing reporter, luminescence, 30-36 h; Potency, µM (titrated, usually from 46.1 µM), without a hit: at the highest dose activity change, positive = activation, hits mostly activators; 210,000 compounds, 2.8% hits; AID 1458; further: % of control where 0% means no effect; nearly all actives have a fitted effect of over 55% in size
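HEK293 cells carry an SMN2 […]–luciferase reporter in which exon 7 inclusion puts luciferase in frame. Cells were plated 10-12 h before compound addition, then incubated 30-36 h at 37C. ONE-Glo luminescence was read; sodium butyrate at 4.5 mM final served as control.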
An asterisk follows results filed as active; ? = inconclusive; nt = no result shown; [ ] = dose if it differs, or a comment. A selection: hits, their analogues and other compounds. The true share with any hit is near 7.4%. The call rests on the fitted dose curve; in most records, active means well fitted curve in the direction sought with a large enough effect; inconclusive means small, poorly fitted or top-dose-only effect, or another doubt; inactive means no such curve, though single readings can be large; an effect the other way counts as inactive or inconclusive. Potency means the concentration at half of the fitted maximal effect.

SMILES	ELG1 genotox	FLuc modulator	Rab9 promoter act	NPC1 prom act	SMN2 splice up
CC(=O)Oc1ccc2nc(/C=C/c3ccccc3)oc(=O)c2c1	3%	1.1µM*	4%	-5%	nt
Cc1nn(CC2CC2)c(=O)n1-c1ccccc1F	11%	-1%	4%	-3%	2%
Cc1ccc(NC(=O)Nc2ccc(F)cc2)nc1	8%	11µM*	4µM*	?	25µM*
CSc1nsc2nc(=O)c(/C=C3\C(C)=Nc4ccccc43)c(N)n12	-5%	15µM*	22%	9%	7%
CCCn1c(C)cc(/C=C(\C#N)C(=O)OCC(=O)Nc2cccc(OC)c2)c1C	-1%	?	-7%	-6%	-12%
CCc1ccc(NC(=S)N2CCC(NC(=O)c3ccccc3)CC2)cc1	-4%	1%	-1%	2%	nt
Cc1oc(C(=O)O)cc1COc1ccc2c3c(c(=O)oc2c1C)CCC3	?	27µM*	?	19%	?
CN(C)c1ccc(C(=O)/C=C/c2ccc(Br)cc2)cc1	13%	1.7µM*	27%	25%	7%
Cc1ccccc1NC(=O)COc1ccc2c(c1)OC(C)(C)CC2=O	14%	24µM*	?	?	nt
COc1ccc(CC(=O)Nc2ccc(-c3nnc(-c4ccccc4)o3)cc2)cc1OC	27%	-1%	6%	12%	5%
COc1ccc(-c2nn(-c3ccccc3)cc2C(=O)N(C)CC(=O)Nc2cccc(F)c2)cc1	-3%	3%	-3%	-4%	nt
Cc1ccc(OCC(=O)O/N=C(\N)c2ccccn2)cc1	?	13µM*	2.5µM*	4µM*	13µM*
Cc1ccccc1NC(=O)c1c(C)oc2ccc(O)c(CN3CCOCC3)c12	nt	-6%	nt	nt	1%
O=C1C2C3c4ccccc4C(c4ccccc43)C2C(=O)N1c1nc(-c2ccccc2)cs1 (stereo unspecified)	-6%	0%	-5%	-2%	14%
O=C(O)/C=C/c1cccc(NC(=O)c2ccc(Cl)cc2)c1	4%	-4%	-4%	-4%	nt
O=C(CSc1nc2c([nH]c3ccccc32)c(=O)n1-c1ccccc1F)Nc1ccccc1C(F)(F)F	nt	4%	nt	nt	nt
COc1cccc(/C=C2\CC(C)Cc3c2nc2ccccc2c3C(=O)O)c1OC (stereo unspecified)	-3%	-10%	-5%	?	nt
COc1ccc(NC(=O)c2cc3cccc(OC)c3oc2=Nc2ccc(C(=O)O)cc2)cc1OC	6%	-1%	-7%	-5%	10%
O=C(NNC(=O)c1ccccc1Cl)c1cc2cc(OC(F)(F)F)ccc2[nH]1	-2%	4%	0%	-3%	nt
CCCc1nc2ccc(NC(C)=O)cc2c(=O)n1Cc1ccc(Cl)cc1	?	?	?	3.5µM*	5%
COc1ccc2c(c1)CCc1c(C(=O)Nc3ccc(OC)c(OC)c3)noc1-2	2%	2.4µM*	16%	11%	-14%
CCOC(=O)c1ccc(NC(=O)CSc2ccc3ccccc3n2)cc1	nt	-17%	nt	nt	nt
CC1CCN(C(=O)Cn2nnc(-c3ccc(C(C)C)cc3)n2)CC1	-2%	17µM*	2%	8%	nt
N#Cc1c(N2C(=O)Nc3ccccc3N2O)sc2c1CCCCCC2	-3%	?	1%	9%	18%
CN(C)c1ccc(CNc2ccccn2)cc1	?	13µM*	?	?	nt
SMILES	ELG1 genotox	FLuc modulator	Rab9 promoter act	NPC1 prom act	SMN2 splice up
COc1ccc(OCCn2cnc3ccccc32)cc1	0%	-19%	29%	17%	nt
COc1ccc(CNc2ncnc3c2nnn3C)cc1	nt	-6%	nt	nt	nt
Cc1ccc(NC(=O)Cn2c(/C=C/c3ccccc3)nc3ccccc32)cc1C	?	?	2%	2%	18%
CCc1ccc(NC(=O)C2C3/C=C\CCCCC32)cc1 (stereo unspecified)	?	?	3.2µM*	4.5µM*	11µM*
N#C/C(=C\c1ccc(Sc2ccccc2)o1)c1nc2ccccc2[nH]1	?	2.7µM*	2.2µM*	2.8µM*	11µM*
N=c1scc(-c2ccccc2)n1/N=C/c1ccco1	?	6.7µM*	3.5µM*	?	?
CCOc1ccc(C2/C(=C(\O)c3ccc4c(c3)OCCO4)C(=O)C(=O)N2CCN2CCOCC2)cc1OCC (stereo unspecified)	6%	0%	-11%	-2%	nt
Cc1nc2c(ccc3nc(NC(=O)c4ccc(S(=O)(=O)N(C)C)cc4)sc32)s1	2%	2.7µM*	2%	-3%	19%
